Experimental data: the supplement of paper PMC10849652
The full data set covers some 8,800 targets. This sample favours those with a hit. About 0.5% of all pairs of compound and target were hits.

Assays:
Assay in all cases: log2 fold change, soluble protein after heating vs DMSO (PISA); higher = thermal stabilisation; K562 lysate, 10 uM; active = over 0.2 and 3.5 SD of the protein, either way, in both replicates (recomputed)
vemurafenib = compound: CCCS(=O)(=O)Nc1ccc(F)c(C(=O)c2c[nH]c3ncc(-c4ccc(Cl)cc4)cc23)c1F [vemurafenib]
Summary of the method: (§1)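 Values give the log-two fold change in thermal stability against solvent controls, from duplicates. Crude K562 extract at 1 mg/mL protein, made by dounce homogenisation in PBS pH 7.4 with 1 mM MgCl2, was treated with 10 μM compound for 30 min. After 3 min heating across 48°C-58°C, aliquots were pooled, adjusted to 0.5% NP-40 at 4°C and centrifuged at 21,000xg for 90 min. The supernatant was measured by TMTpro 16plex LC-MS/MS with channel sums equalised.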

[1] = compound: CCCS(=O)(=O)Nc1ccc(F)c(C(=O)c2c[nH]c3ncc(Cl)cc23)c1F
Summary of the method: as §1

barasertib = compound: CCN(CCCOc1ccc2c(Nc3cc(CC(=O)Nc4cccc(F)c4)[nH]n3)ncnc2c1)CCOP(=O)(O)O [barasertib]
Summary of the method: as §1

[2] = compound: CC[C@@H]1C(=O)N(C)c2cnc(Nc3ccc(C(=O)NC4CCN(C)CC4)cc3OC)nc2N1C1CCCC1
Summary of the method: as §1

volasertib = compound: CC[C@@H]1C(=O)N(C)c2cnc(Nc3ccc(C(=O)N[C@H]4CC[C@H](N5CCN(CC6CC6)CC5)CC4)cc3OC)nc2N1C(C)C [volasertib]
Summary of the method: as §1

[3] = compound: CCn1c(C(=O)N(C2CC2)C2CC2)cc2c3c(ncn3C)c(Nc3cc(C)n(C)n3)nc21
Summary of the method: as §1

[4] = compound: CCn1cc(-c2ccnc3[nH]c(-c4cccc(CN(C)C)c4)cc23)c(-c2ccc(NC(=O)N(C)C)cc2)n1
Summary of the method: as §1

[5] = compound: CN1CCC(CNc2ccc3ncc(-c4cccc(OC(F)(F)F)c4)n3n2)CC1
Summary of the method: as §1

saracatinib = compound: CN1CCN(CCOc2cc(OC3CCOCC3)c3c(Nc4c(Cl)ccc5c4OCO5)ncnc3c2)CC1 [saracatinib]
Summary of the method: as §1

sotrastaurin = compound: CN1CCN(c2nc(C3=C(c4c[nH]c5ccccc45)C(=O)NC3=O)c3ccccc3n2)CC1 [sotrastaurin]
Summary of the method: as §1

Measured: log2 fold change

NAA30 (UniProt Q147X3)
inactive: vemurafenib 0.001 | [1] 0.009 | barasertib 0.037 | [2] 0.043 | volasertib 0.012 | [3] -0.058 | [4] -0.022 | [5] 0.043 | saracatinib -0.003 | sotrastaurin 0.045

MYH11 isoform 2 (UniProt P35749)
Chain of UniProt P35749 (P35749 whole entry, looked up): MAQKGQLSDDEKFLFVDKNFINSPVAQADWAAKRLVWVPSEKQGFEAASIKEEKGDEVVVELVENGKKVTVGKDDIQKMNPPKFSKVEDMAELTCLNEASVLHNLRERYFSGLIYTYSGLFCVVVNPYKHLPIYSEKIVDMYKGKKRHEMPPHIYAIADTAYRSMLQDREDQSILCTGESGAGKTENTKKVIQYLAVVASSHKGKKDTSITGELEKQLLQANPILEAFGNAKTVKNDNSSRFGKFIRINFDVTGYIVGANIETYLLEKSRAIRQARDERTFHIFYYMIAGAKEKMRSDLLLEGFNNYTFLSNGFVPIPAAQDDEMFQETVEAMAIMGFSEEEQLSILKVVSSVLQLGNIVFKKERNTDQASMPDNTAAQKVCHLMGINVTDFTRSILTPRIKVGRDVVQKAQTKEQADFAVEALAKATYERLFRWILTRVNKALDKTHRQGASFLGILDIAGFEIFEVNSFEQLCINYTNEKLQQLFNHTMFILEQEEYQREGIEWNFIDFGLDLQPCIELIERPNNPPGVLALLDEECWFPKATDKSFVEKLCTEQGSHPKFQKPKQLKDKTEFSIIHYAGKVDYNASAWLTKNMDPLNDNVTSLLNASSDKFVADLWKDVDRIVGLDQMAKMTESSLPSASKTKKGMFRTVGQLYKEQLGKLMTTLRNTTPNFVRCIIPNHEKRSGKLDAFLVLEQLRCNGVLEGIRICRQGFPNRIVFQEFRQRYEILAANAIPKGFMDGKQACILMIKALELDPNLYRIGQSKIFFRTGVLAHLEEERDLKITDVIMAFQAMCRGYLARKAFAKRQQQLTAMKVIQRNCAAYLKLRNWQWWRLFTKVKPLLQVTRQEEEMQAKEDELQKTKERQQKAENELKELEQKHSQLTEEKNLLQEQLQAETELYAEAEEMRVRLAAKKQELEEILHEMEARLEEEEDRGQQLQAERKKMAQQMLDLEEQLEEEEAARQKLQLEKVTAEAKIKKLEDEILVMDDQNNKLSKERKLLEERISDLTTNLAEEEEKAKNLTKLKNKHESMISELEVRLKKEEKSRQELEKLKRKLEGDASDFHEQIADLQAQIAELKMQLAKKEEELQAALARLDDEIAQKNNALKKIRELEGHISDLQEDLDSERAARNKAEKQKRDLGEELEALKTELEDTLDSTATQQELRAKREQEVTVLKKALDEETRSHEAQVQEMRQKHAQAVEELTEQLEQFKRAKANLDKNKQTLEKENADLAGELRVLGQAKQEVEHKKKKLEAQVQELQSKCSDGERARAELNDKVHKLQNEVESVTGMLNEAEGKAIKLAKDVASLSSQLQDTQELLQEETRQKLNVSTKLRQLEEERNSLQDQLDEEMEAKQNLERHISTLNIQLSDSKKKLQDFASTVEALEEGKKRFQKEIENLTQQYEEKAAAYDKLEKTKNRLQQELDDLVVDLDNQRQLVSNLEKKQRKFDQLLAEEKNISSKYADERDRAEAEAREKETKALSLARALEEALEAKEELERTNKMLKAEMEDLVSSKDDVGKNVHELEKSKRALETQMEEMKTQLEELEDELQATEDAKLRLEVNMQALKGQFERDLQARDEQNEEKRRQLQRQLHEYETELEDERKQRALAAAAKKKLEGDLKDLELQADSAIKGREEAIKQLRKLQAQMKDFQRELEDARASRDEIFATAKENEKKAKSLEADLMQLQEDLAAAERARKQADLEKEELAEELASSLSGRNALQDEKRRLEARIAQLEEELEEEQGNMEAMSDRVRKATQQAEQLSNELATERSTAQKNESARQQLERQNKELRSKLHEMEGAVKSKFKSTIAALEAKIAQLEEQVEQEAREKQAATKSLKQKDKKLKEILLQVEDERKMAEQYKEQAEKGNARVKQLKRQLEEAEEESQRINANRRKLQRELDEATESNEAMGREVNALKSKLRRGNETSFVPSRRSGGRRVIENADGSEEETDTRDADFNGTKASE
inactive: vemurafenib 0.027 | [1] 0.016 | barasertib 0.016 | [2] -0.011 | volasertib -0.025 | [3] 0.091 | [5] -0.033 | saracatinib 0.029 | sotrastaurin 0.002
active: [4] 0.25

MT-ND1 (UniProt P03886)
inactive: vemurafenib -0.074 | [1] 0.012 | barasertib 0.056 | [2] -0.068 | volasertib -0.04 | [3] -0.096 | [4] -0.355 | [5] 0.066 | saracatinib 0.075 | sotrastaurin 0.038

OARD1 (UniProt Q9Y530)
inactive: vemurafenib -0.011 | [1] 0.004 | barasertib -0.01 | [2] -0.01 | volasertib -0.031 | [3] 0.022 | [4] -0.056 | [5] -0.034 | saracatinib 0.006 | sotrastaurin 0.002

NUDT4 (UniProt Q9NZJ9)
inactive: vemurafenib -0.24 | [1] 0.04 | barasertib -0.032 | [2] -0.078 | volasertib -0.054 | [3] 0.082 | [4] 0.23 | [5] 0.005 | saracatinib -0.03 | sotrastaurin 0.005

NFATC2IP (UniProt Q8NCF5)
inactive: vemurafenib -0.024 | [1] 0.069 | barasertib 0.041 | [2] 0.033 | volasertib 0.006 | [3] 0 | [4] 0.076 | [5] -0.031 | saracatinib 0.003 | sotrastaurin -0.004

NTPCR (UniProt Q9BSD7)
Chain of UniProt Q9BSD7 (Q9BSD7 whole entry, looked up): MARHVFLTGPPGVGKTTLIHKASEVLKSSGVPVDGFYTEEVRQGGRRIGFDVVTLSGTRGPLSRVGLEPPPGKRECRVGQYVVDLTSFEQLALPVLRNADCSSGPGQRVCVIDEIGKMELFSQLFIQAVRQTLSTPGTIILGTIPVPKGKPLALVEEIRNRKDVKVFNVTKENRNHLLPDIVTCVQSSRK
inactive: vemurafenib 0.055 | [1] -0.001 | barasertib 0.016 | [2] 0.005 | volasertib -0.066 | [3] 0.032 | [4] -0.038 | [5] -0.021 | saracatinib -0.009 | sotrastaurin 0.011

N6AMT1 (UniProt Q9Y5N5)
inactive: vemurafenib 0.201 | [1] -0.016 | barasertib 0.113 | [2] 0.005 | volasertib -0.04 | [3] 0.006 | [4] -0.047 | [5] -0.048 | saracatinib 0.019 | sotrastaurin 0.038

NAA35 (UniProt Q5VZE5)
inactive: vemurafenib 0 | [1] 0.015 | barasertib -0.01 | [2] 0.05 | volasertib -0.026 | [3] 0.001 | [4] 0.179 | [5] -0.035 | saracatinib 0.026 | sotrastaurin 0.006

PAFAH1B3 (UniProt Q15102)
inactive: vemurafenib -0.008 | [1] 0.002 | barasertib 0.119 | [2] -0.061 | volasertib -0.067 | [3] 0.031 | [4] -0.04 | [5] -0.021 | saracatinib 0.013 | sotrastaurin -0.009

NCAPH (UniProt Q15003)
inactive: vemurafenib -0.015 | [1] 0.001 | barasertib 0.012 | [2] -0.046 | volasertib -0.044 | [3] 0.027 | [4] -0.057 | [5] -0.035 | saracatinib -0.016 | sotrastaurin 0.015

NELFCD (UniProt Q8IXH7)
Chain of UniProt Q8IXH7 (Q8IXH7 whole entry, looked up): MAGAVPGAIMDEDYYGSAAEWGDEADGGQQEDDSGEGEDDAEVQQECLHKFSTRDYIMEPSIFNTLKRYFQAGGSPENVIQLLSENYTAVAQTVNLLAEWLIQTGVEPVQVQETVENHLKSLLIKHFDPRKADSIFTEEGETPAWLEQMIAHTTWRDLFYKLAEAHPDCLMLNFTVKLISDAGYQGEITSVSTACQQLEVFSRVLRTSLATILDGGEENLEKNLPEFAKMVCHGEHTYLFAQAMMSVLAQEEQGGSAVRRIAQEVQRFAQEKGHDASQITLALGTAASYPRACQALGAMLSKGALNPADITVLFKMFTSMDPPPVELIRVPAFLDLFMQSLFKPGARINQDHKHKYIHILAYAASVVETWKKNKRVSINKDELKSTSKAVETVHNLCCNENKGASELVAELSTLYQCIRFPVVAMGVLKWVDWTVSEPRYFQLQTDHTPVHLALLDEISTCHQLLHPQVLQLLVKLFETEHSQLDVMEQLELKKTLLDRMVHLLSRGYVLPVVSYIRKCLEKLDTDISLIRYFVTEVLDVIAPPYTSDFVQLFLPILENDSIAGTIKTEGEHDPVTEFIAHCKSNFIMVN
inactive: vemurafenib 0.014 | [1] 0.037 | barasertib 0.047 | [2] 0.006 | volasertib -0.032 | [3] 0.02 | [4] 0.089 | [5] -0.049 | saracatinib -0.005 | sotrastaurin 0.012

PARP14 (UniProt Q460N5)
Chain of UniProt Q460N5 (Q460N5 whole entry, looked up): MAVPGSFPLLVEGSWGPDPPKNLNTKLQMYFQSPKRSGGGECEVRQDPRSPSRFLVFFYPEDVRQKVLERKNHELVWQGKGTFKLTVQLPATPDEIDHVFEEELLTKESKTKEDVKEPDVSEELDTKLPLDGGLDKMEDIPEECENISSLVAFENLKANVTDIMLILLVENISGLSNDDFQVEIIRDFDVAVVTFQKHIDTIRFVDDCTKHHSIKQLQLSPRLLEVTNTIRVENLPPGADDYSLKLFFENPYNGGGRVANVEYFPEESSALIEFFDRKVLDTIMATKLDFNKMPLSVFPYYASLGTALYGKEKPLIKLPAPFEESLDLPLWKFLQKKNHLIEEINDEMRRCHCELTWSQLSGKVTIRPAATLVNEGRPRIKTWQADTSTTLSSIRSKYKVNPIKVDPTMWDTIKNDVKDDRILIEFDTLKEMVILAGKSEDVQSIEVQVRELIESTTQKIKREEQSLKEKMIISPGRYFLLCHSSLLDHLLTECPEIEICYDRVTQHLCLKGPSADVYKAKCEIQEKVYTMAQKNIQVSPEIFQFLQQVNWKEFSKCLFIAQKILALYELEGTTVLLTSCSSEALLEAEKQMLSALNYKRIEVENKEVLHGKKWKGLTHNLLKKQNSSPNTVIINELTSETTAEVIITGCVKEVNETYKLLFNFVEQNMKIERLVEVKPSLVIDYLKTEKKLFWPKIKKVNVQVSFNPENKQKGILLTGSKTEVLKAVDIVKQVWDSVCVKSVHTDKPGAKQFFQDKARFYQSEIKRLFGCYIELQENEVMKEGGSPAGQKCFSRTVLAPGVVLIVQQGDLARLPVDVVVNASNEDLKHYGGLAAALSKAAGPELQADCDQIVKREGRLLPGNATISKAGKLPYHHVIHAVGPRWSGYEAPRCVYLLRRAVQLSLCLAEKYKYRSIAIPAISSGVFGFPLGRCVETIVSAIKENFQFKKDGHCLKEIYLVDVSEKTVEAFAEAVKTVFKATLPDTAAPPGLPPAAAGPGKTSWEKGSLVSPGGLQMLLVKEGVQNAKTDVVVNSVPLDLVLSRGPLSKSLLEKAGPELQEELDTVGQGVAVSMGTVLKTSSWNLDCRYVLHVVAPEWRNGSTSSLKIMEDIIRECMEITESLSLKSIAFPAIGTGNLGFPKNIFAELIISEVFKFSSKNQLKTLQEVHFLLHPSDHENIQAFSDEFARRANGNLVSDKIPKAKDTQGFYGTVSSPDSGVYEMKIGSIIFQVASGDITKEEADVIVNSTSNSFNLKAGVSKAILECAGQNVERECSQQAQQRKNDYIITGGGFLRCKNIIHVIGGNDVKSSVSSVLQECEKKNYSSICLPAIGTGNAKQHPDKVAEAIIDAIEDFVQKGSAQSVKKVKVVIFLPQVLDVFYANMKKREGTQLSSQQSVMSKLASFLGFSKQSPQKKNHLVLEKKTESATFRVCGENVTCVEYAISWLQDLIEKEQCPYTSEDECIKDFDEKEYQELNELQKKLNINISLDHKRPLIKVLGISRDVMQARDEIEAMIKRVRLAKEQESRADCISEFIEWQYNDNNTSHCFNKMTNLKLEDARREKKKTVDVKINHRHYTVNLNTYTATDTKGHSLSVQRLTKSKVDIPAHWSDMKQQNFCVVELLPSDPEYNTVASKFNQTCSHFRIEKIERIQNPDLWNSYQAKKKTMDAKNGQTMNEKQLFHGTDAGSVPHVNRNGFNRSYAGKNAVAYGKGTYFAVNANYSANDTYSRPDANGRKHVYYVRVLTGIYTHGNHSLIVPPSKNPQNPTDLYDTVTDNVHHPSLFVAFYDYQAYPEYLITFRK
inactive: vemurafenib 0.067 | [1] 0.062 | barasertib 0.038 | [2] 0.007 | volasertib 0.001 | [3] 0.003 | [4] -0.08 | [5] 0.075 | saracatinib 0.119 | sotrastaurin -0.058

NUCB2 (UniProt P80303)
Chain of UniProt P80303 (P80303 whole entry, looked up): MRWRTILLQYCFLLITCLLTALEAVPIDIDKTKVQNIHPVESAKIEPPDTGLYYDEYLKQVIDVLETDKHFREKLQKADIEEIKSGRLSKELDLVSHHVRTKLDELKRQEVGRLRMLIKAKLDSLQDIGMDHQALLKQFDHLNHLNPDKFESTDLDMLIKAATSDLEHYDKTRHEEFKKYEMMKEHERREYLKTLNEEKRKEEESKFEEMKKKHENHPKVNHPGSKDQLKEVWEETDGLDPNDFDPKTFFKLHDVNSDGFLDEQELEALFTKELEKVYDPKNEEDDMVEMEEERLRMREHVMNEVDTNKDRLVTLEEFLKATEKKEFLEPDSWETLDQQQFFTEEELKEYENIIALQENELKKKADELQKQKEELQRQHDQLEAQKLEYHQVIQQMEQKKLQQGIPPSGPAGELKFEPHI
inactive: vemurafenib 0.01 | [1] -0.009 | barasertib -0.004 | [2] 0.052 | volasertib 0.022 | [3] -0.008 | [5] -0.084 | saracatinib 0.015 | sotrastaurin -0.026
active: [4] 0.338
